This experiment relates to HL-60(TB) leukemia. The experiment in a line: NCI-60 one-dose screen, 48 h (100 = growth as untreated, 0 = no growth, -100 = all killed). Particulars: 10 µM unless noted.

The structures appear in SMILES notation. Compounds without any hit were thinned out: in the full panel of roughly 83,000, 20% have a hit.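 In brief: 96-well plates, 48 h treatment, single concentration, percent growth endpoint.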 Unmarked numbers belong to inactive results. Calls of active or inactive are those of the source. The calls were made as follows: active = growth percent below 10; inactive = the rest.

`CCCCCN(CCCCC)CC(O)c1c(Cl)ccc2ccccc12` (configuration not stated): the growth is 87.6%.

On to `Cc1cc(N/N=C/c2nc(-c3ccc(Cl)cc3)oc2C)c2cc(Br)ccc2n1`, for which the growth is 59%.

For `CC(=O)/C(=C\c1ccc(Cl)cc1)c1ccccc1`, the growth was -16.2% (active).

As for `Cc1cc(Cl)ccc1Nc1nc(C(F)(F)F)ccc1C(=O)N/N=C/c1c(Cl)cccc1Cl`, the growth was -26.8% (active).

Consider `NC(=O)c1c(NC(=O)c2ccc3ccccc3c2)sc2c1CCC(=O)C2`, for which the growth is 50.9%.

Consider `Cc1ccc(NC(=O)c2ccc(CN3CCN(C)CC3)cc2)cc1Nc1nc(-c2cccnc2)cs1`, for which the growth was 57.9%.

Take `COc1ccc(-n2cc(-c3ccccc3)c3c(SCC(=O)N/N=C/c4ccc([N+](=O)[O-])cc4)ncnc32)cc1`: the growth is 103%.

On to `Cc1c(N(C)CS(=O)(=O)O)c(=O)n(-c2ccccc2)n1C`, for which the growth was 96%.

Turning to `COc1ccc(Cn2c(Br)c3c(c2-c2cc(OC)c(OC)c(OC)c2)CCc2sc(NC(=O)c4ccc(OC)cc4)nc2-3)cc1`, the growth was 56.4%.

With `CN1C(=O)N(C)C2(c3ccccc3)N(CC(=O)Nc3ccccc3O)C(=O)NC12c1ccccc1` (configuration not stated), the growth is 98.9%.

Turning to `COc1ccc(C2(Cl)c3ccccc3N(c3ccccc3)c3ccccc32)cc1`, the growth was -22.3% (active).

As for `O=C(N/N=C/c1ccc(O)c(O)c1)c1sc2ccccc2c1Cl`, the growth is 4.17% (active).

Take `O=c1c(-c2nc3ccccc3[nH]2)cc2ccccc2n1Cc1cn(Cc2ccc(N3CCOCC3)cc2)nn1`: the growth was 104%.

Consider `COc1cc(C2=NN(C(C)=O)C(c3ccc(OC(C)=O)cc3OC(C)=O)O2)c(OC(C)=O)c2ccccc12` (configuration not stated), for which the growth is -17.9% (active).

Turning to `CC(SC(C)C(=O)N/N=C/c1cccc(Cl)c1)C(=O)N/N=C\c1cccc(Cl)c1` (configuration not stated), the growth is 82.8%.

Regarding `CCOc1ccccc1NC(=O)c1cc2ccccc2cc1O`, the growth is 48.8%.

As to `O=C(/C=C/c1ccccc1)n1c(-c2ccc(Cl)cc2)nc2ccccc21`, the growth is -3.97% (active).

Turning to `O=C(CCCCCCCCC(=O)N/N=C\c1cc(Cl)ccc1O)N/N=C\c1cc(Cl)ccc1O`, the growth was 9.81% (active).

For the compound `Cc1nc(NC(=S)Nc2ccc(F)cc2)sc1C(=O)NNC(=S)Nc1ccc(F)cc1`, the growth is 48.3%.

In the case of `Brc1ccc(Oc2ccc(Nc3ncnc4onc(-c5ccccc5)c34)cc2)cc1`, the growth was 101%.

Turning to `C=C(CNCCc1ccc(O)cc1)[C@@H]1CC[C@]2(CO)CC[C@]3(C)[C@H](CC[C@@H]4[C@@]5(C)CCC(NCCc6ccc(O)cc6)C(C)(C)[C@@H]5CC[C@]43C)[C@@H]12` (some centres not stated), the growth was -65.2% (active).

With `CC(=O)N1N=C(c2ccc(Nc3nc(NCCO)nc(NCCO)n3)cc2)CC1c1ccc(Cl)cc1` (configuration not stated), the growth is 117%.

On to `O=C1Nc2c(ccc(Cl)c2Cl)/C1=C\c1ccc(C(F)(F)F)cc1`, for which the growth is 51.8%.

With `CCn1cc(-c2ccnc(NCCNS(=O)(=O)c3ccc(Br)cc3)c2)c(-c2cccc(OC)c2)n1`, the growth was 81.4%.

For the compound `O=S(=O)(NCCCNc1nccc(-c2c(-c3cccc(O)c3)nc3occn23)n1)c1ccc(Br)cc1`, the growth was 69.7%.

As to `CCCC(=O)Oc1ccc(CC)cc1`, the growth was 97.6%.

For `CCN1C(=O)/C(=c2\sc3n(c2=O)C2C(NN=3)N(CC)C(=O)N2CC)c2ccccc21` (configuration not stated), the growth was -29.3% (active).

For the compound `O=S(=O)(c1cccc(NC2=Nc3cccc4cccc2c34)c1)N1CCCC1`, the growth is 60.8%.

With `C#C[C@]1(O)CC[C@H]2[C@@H]3CC=C4c5sc(Nc6ccccc6)nc5CC[C@]4(C)[C@H]3CC[C@@]21C`, the growth was 7.59% (active).

Turning to `C=C(C)C(C(=O)OCC)(C(=O)OCC)C(C)C`, the growth was 118%.

As to `O=C1/C(=C/c2ccc(O)cc2)CSc2ccc(Cl)cc21`, the growth is 22.7%.

Regarding `C=C(C)[C@@H]1CCC[C@]2(C(=O)O)CC[C@]3(C)[C@@H](CC[C@@H]4[C@@]5(C)C/C(=C/c6ccncc6)C(=O)C(C)(C)[C@@H]5CC[C@]43C)[C@@H]12`, the growth is -5.12% (active).

In the case of `CCOC(=O)C1=C(CCl)N(C)C(=O)NC1c1ccc2c(c1)OCO2` (configuration not stated), the growth is 33.1%.

For the compound `CCOC(=O)C1C(=O)OC2CCCCC21` (configuration not stated), the growth is 98.5%.

For `CCOC(=O)/C(O)=C(\C=N\C(=S)Nc1ccc(Cl)c(Cl)c1)C(=O)OCC`, the growth is 83.6%.

Turning to `COc1ncc(-c2ccc3ncnc(Nc4cccc(Cl)c4)c3c2)cc1N(S(C)(=O)=O)S(C)(=O)=O`, the growth was 49.7%.

Turning to `Cc1[nH]c(-c2nc3ccccc3[nH]2)c(C)c1C(=O)N1CCOCC1`, the growth was 111%.

With `Cc1ccc2c(c1)C(C)Cc1c(Cl)ncnc1N2C` (configuration not stated), the growth was 17.3%.

Turning to `O=[N+]([O-])c1ccc(-c2nc(N(CCO)CCO)c3ccccc3n2)o1`, the growth was -11.1% (active).

Take `S=c1[nH]nc(-c2cc3ccc2CCc2ccc(cc2)CC3)n1C1CC1`: the growth was 106%.

Turning to `O=C1Nc2ccccc2/C1=C/c1nc2ccccc2c(=O)[nH]1`, the growth was 102%.

For the compound `c1cc[c]([Bi]([c]2ccccc2)[c]2ccccc2)cc1`, the growth is 96.6%.

As for `OC(c1ccccc1)c1nnc(SCc2ccccc2)n1Cc1ccccc1` (configuration not stated), the growth was 112%.

Regarding `COc1ccc2[nH]c(O)c(/C=c3/cc4c(c(-c5ccc(F)cc5)n3)=Nc3ccccc3-4)c2c1`, the growth is 92.5%.

For the compound `CC(=O)O[C@@H]1C2CCC3C(CC[C@@]4(C)C3CC[C@@H]4C(C)N(C)C)[C@@]2(C)CC[C@@H]1NC(=O)C=C(C)C` (some centres not stated), the growth was -58.8% (active).

Turning to `CC1CCC(C)(C)c2ccccc21` (configuration not stated), the growth was 109%.

For `CCCCC(C=O)(C=C=C(C)C)CC` (configuration not stated), the growth was 104%.

Take `Clc1ccc(-c2cnc3nonc3n2)s1`: the growth was 29%.

In the case of `CCOC(=O)C1=C(C)NC(=O)NC1c1c(Cl)n(-c2ccccc2)c2ccccc12` (configuration not stated), the growth is 73.4%.

On to `Cc1[nH]n(-c2ccccc2)c(=O)c1C=NC(=S)C(N)=S`, for which the growth was 102%.

As to `CNC(=O)c1cc(Oc2ccc3nc(NC(=O)c4cc(C(F)(F)F)cc(C(F)(F)F)c4)sc3c2)ccn1`, the growth is -12.8% (active).

Take `O=C(N/N=C/[C@H](O)[C@H](O)[C@H](O)CO)c1ccc(NC(=O)c2cccnc2)cc1`: the growth is 100%.

With `CCCCCN1C=C/C(=C\C(=O)n2ccc3ccccc32)c2ccccc21`, the growth was 103%.

Regarding `COc1cc(CNC(=O)CCCC/C=C/C(C)C)ccc1OCc1cn(-c2ccc([N+](=O)[O-])cc2)nn1`, the growth was 81%.

As to `CC/C=C1/C(=O)C=C[C@@H]1C/C=C\CCCC(=O)O`, the growth is 52.1%.

As for `CCOC(=O)c1c(C(=O)OCC)c2cc(-c3ccn4c(C(=O)c5ccccc5)c(C(=O)OCC)c(C(=O)OCC)c4c3)ccn2c1C(=O)c1ccccc1`, the growth was 86.3%.

Consider `COc1cc(/C=C2\C(=O)N(CC(O)COc3cc(O)c4c(=O)cc(-c5ccccc5)oc4c3)c3ccccc32)cc(OC)c1O` (configuration not stated), for which the growth was 80.5%.

Consider `O=C(Nc1ccc(NCCN2CCOCC2)nc1)c1ccc([N+](=O)[O-])cc1`, for which the growth is 127%.

With `CC(=O)[C@H]1CC[C@H]2[C@@H]3CC[C@@H]4CC=C(C=O)C[C@]4(C)[C@H]3CC[C@]12C`, the growth was 78.2%.

Regarding `O=S(=O)(CCN1CCOCC1)Nc1cncc(-c2ccc3ncnc(Nc4ccc(F)c(Cl)c4)c3c2)c1`, the growth is 110%.

On to `COc1ccc2c(c1)N(CCO)C1=C(C(=O)OC1)C2c1ccccc1` (configuration not stated), for which the growth is -20% (active).

With `CCOC(=O)/C(=C\c1ccccc1Cl)P(=O)(OCC)OCC`, the growth was 10.8%.

Take `NCCCCCCNc1cc(-c2cccc(OC(F)(F)F)c2)nc2ccc(N3CCCC3)cc12`: the growth was -60.2% (active).

Turning to `Cc1cc(Cc2cc(C)c(N)cc2N)c(N)cc1N`, the growth is 85.6%.

`CC1(C)CCC[C@]23C(=O)O[C@](O)(C(=O)C4=C[C@@](C)(/C=C/CCCc5ccc6ccc7cccc8ccc5c6c78)CC[C@@]42O)[C@@H]13`: the growth is -18.3% (active).

`CC1(C)CC(=O)C2=C(C1)C(c1ccc(Cl)cc1)n1ncc(C#N)c1N2` (configuration not stated): the growth is 97.9%.

As to `CCN1CCN(c2nc(NNC(=O)Cc3ccccc3)nc(N3CCN(C(c4ccccc4)c4ccccc4)CC3)n2)CC1`, the growth was -53.9% (active).

In the case of `CCOC(=O)c1c(-c2cc(OC)c(OC)c(OC)c2)csc1N`, the growth was 96.3%.

For the compound `O=C1Nc2ccccc2C1(c1c[nH]c2ccccc12)c1c[nH]c2ccccc12`, the growth was 77.8%.

For `O=c1[nH]c(Cc2nc3ccccc3s2)nc2cc(Br)ccc12`, the growth was 77%.

With `CN1CCN(c2ccc(Nc3ncc(C(N)=O)c(NCCCNC(=O)C4CCC4)n3)cc2)CC1`, the growth is -36.3% (active).

`O=S(=O)(NCCCNc1nccc(-c2c(-c3ccc(O)cc3)nc3sccn23)n1)c1ccc(F)cc1`: the growth was -32.3% (active).

Take `O=[N+]([O-])c1cc2c(cc1Br)-c1ccccc1C2`: the growth is 104%.

In the case of `CCOC(=O)c1sc(NC(=O)COc2ccc(/C=C3\CCc4cc(OC)ccc4C3=O)cc2)nc1C`, the growth is -57.4% (active).

Consider `CCOC(=O)C(C(C)=O)c1nc2sc3cc(Cl)ccc3n2c(=N)c1C#N` (configuration not stated), for which the growth was 115%.

With `Cc1cc(N[C@@H]2CCC[C@H](Nc3ccnc4cc(Cl)ccc34)C2)nc(N2CCCCCC2)n1`, the growth is -72.5% (active).

In the case of `OCc1ccccc1F`, the growth is 135%.

For `COc1cc(/C=C/C(=O)c2cc(-c3ccc(F)cc3)ccc2O)cc(OC)c1OC`, the growth is 39.5%.

As to `COc1ccc(/C(=C/c2cc(OC)c(OC)c(OC)c2)[N+](=O)[O-])cc1`, the growth is -26.4% (active).

As to `Fc1ccccc1C1c2ccccc2-c2nccn21` (configuration not stated), the growth is 76.5%.

As to `CCCCNC(=O)NS(=O)(=O)c1ccc(N2N=C(c3ccc(C)cc3C)CC2c2ccc(OC)cc2)cc1` (configuration not stated), the growth is 17.4%.

On to `COc1cnc2c(c1)C(=O)c1c-2n(CCCn2ccnc2)c(=O)c2cc(Cl)ccc12`, for which the growth is -26.1% (active).

(Values after PubChem BioAssay (NCI).)
